In PubChem BioAssay (NCATS):
Values without a mark were called inactive. Inconclusive results are not listed. Calls of active or inactive are those of the source. Unless noted, calls come from the whole dose curve; as a rule, active = well fitted curve in either direction with a large enough effect (not every such curve was filed as active); inconclusive = small, poorly fitted or top-dose-only effect, or another doubt; inactive = flat fitted curve, though single readings scatter.

Key:
[1] = biological target: Lysosomal acid glucosylceramidase (Homo sapiens) (UniProt P04062); experiment: Glucocerebrosidase-p2 (AID 348; in the data active = potency below about 10 µM; note: potency is the fitted concentration of half-maximal effect); settings: purified GBA, blue fluorogenic substrate, 40 min
Summary of the method: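 Normal human glucocerebrosidase (0.2 nM) with blue fluorogenic substrate (80 uM final) in citrate/phosphate pH 5.9 with 10mM sodium taurocholate, 0.01% tween-20; 40 min RT, NaOH/glycine stop; fluorescence Ex 365/Em 440; AC50 from a titration from 0.6 nM upwards.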

[2] = AP1 Signaling Pathway (AID 357); settings: ME-180 AP-1-bla reporter, EGF-induced, beta-lactamase ratio, 5 h; at 7.69 µM (top of the series) unless noted;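 note: ME-180 reporter cells stimulated with EGF at its EC50 level; % is set by controls: 0 for no effect and ±100 for the full control effect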
Summary of the method: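 Beta-lactamase reporter under AP-1 response element, ME-180 background. Stimulus: EC50 EGF. Compound exposure 5 h, 37 °C. Detection: CCF4, 2.5 h RT, 460/530 nm. Values: AC50 from titration.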

[3] = NFAT Signaling Pathway (AID 444); settings: Jurkat NFAT-bla M1, carbachol, beta-lactamase ratio, 5 h; at 7.69 µM (top of the series) unless noted;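 note: carbachol stimulus at about its EC50 of 1 µM final; % is set by controls: 0 for no effect and ±100 for the full control effect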
Summary of the method: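 Read-out: CCF4 FRET ratio (460 nm/530 nm) after 1 h RT dye loading, used for %activity and AC50 from titration series. Cells: Jurkat NFAT-β-lactamase/M1 line, treated with compound plus 1 uM carbachol for 5 h, 37 °C.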

[4] = Stat Signaling Pathway (AID 446); settings: ME-180 SIE beta-lactamase reporter, IL-6 stimulated, 5 h; at 7.69 µM (top of the series) unless noted;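 note: ME-180 cervical cancer cells given 40 pM IL-6 alongside compound; SIE-controlled beta-lactamase reporter measured as 460/530 nm FRET emission ratio; % is set by controls: 0 for no effect and ±100 for the full control effect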
Summary of the method: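 Compound effects on IL-6-induced STAT reporter activity were measured in ME-180 cells. After overnight culture, cells were co-treated with 40 pM IL-6 for 5 hrs before beta-lactamase substrate loading at room temperature.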

[5] = biological target: Glucocorticoid receptor (Homo sapiens) (UniProt P04150); experiment: GR-GFP Redistribution (AID 450;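 active = compounds whose dose series gives a full or clear partial fitted curve of increased nuclear translocation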; note: potency is the fitted concentration of half-maximal effect); settings: U2OS GR-GFP nuclear translocation, laser cytometry, 2 h
[6] = biological target: Glucocorticoid receptor (Homo sapiens) (UniProt P04150); experiment: GR-EFC Redistribution (AID 451; calls by dose curve; note: potency is the fitted concentration of half-maximal effect); settings: CHO-K1 GR-EFC translocation, beta-gal luminescence, 2 h
Summary of the method: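 Translocation of GR-ED fusion to nuclear EA restores b-gal, read by luminescence after 1 h room-temperature detection. Engineered CHO-K1 biosensor cells, 1,000/well, exposed 2 h at 37 C to titrations up to 46 uM final.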

[7] = biological target: Mitogen-activated protein kinase 10 (Mus musculus) (UniProt Q61831); experiment: JNK3 AlphaScreen Assay (AID 530); settings: JNK3 lysate, c-Jun phosphorylation; series mostly up to 11.4 µM;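 note: kinase came from lysate of stimulated human HepG2 cells; signal reports phosphorylation of biotinylated GST-cJun 1-79 at Ser73 with 10 µM ATP; % is set by controls: 0 for no effect and ±100 for the full control effect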
Summary of the method: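 qHTS titrations with 15 min compound pre-incubation before adding ATP (10 uM final). Read-out: AlphaScreen of Ser73-phosphorylated biotin-GST-cJun using HepG2 lysate JNK3 activated by IL-1β and TNFα.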

[8] = biological target: 3',5'-cyclic-AMP phosphodiesterase 4B (Homo sapiens) (UniProt Q07343); experiment: qHTS Assay for Inhibitors of PDE-IV (AID 607; active = well fitted activation curve with a large enough effect in the main read-out, with a control signal flat, not every such curve was filed as active; note: % of control where 0% means no effect); settings: HEK293 ACTOne CNG channel cells, membrane potential fluorescence; series mostly up to 22.9 µM
Summary of the method: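 ACTOne HEK293 cells carry a modified cAMP-gated CNG channel and express endogenous PDE4; plated 1000 cells/well, compounds up to 22.9 uM final. Membrane-potential dye fluorescence (ex 535/em 590) was read; parental cells received 10 uM forskolin + 100 uM RO 20-1724.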

[9] = biological target: Cytochrome P450 2C19 (Homo sapiens) (UniProt P33261); experiment: qHTS Assay for Inhibitors and Substrates of Cytochrome P450 2C19 (AID 899; active = well fitted inhibition curve with a large enough effect; note: % is set by controls: 0 for no effect and ±100 for the full control effect; nearly all actives have a fitted effect of over 60% in size); settings: recombinant CYP2C19, luciferin-H EGE luminescence; series mostly up to 11.4 µM
Summary of the method: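 5nM enzyme + 10uM Luciferin-H EGE (=KM), 50mM KPO4; cpd pin-transferred, 10 min 37C; NADPH regen, 60 min 37C; stopped w/ luciferin detection reagent, 20 min; luminescence. Normalized to 57uM ketoconazole (AC100).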

[10] = qHTS Assay for Identification of Small Molecule Agonists for Hypoxia Response Element Signaling Pathway (AID 914; active = well fitted activation curve with a large enough effect in the signal ratio, with a control signal flat, not every such curve was filed as active; the % refers to the signal ratio; note: % of control where 0% means no effect); settings: ME-180 (cervical carcinoma) HRE-bla reporter, beta-lactamase ratio, CoCl2, 17 h; activation: active compounds read high
Summary of the method: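 HRE-bla ME-180 assay for agonist-like enhancement of an EC50 CoCl2 stimulus: 17 h at 37 degrees Celsius, CCF4 for 2.5 h, ratiometric 460/530 nm signal converted to %Activity and fitted to AC50.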

[11] = biological target: Cytochrome P450 2D6 (Homo sapiens) (UniProt P10635); experiment: qHTS Assay for Inhibitors and Substrates of Cytochrome P450 2D6 (AID 891; active = well fitted inhibition curve with a large enough effect; note: nearly all actives have a fitted effect of over 60% in size; note: potency is the fitted concentration of half-maximal effect); settings: recombinant CYP2D6, luciferin-ME EGE luminescence; series mostly up to 11.4 µM
Summary of the method: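 Luminescent read-out of luciferin formed by 5 nM human CYP2D6 demethylating 30 uM Luciferin-ME EGE (Km level) over 60 min at room temperature after NADPH regeneration addition. Data normalized to full inhibition by 1.43 uM quinidine.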

Cytochrome P450 2D6 (Homo sapiens), sequence (P10635 whole entry, looked up): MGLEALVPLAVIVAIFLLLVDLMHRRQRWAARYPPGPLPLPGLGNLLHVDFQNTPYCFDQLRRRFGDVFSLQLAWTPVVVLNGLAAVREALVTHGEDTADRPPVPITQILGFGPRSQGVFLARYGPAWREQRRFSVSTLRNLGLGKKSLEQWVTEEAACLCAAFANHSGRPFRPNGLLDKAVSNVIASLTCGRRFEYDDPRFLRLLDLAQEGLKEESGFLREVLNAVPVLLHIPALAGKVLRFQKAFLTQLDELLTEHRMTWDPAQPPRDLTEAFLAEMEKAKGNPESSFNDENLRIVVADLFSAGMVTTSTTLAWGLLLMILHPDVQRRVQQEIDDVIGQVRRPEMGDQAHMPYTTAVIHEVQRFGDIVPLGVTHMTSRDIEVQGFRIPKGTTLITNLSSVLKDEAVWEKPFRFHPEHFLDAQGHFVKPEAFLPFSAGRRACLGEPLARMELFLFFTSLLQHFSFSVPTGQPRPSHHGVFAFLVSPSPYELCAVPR
3',5'-cyclic-AMP phosphodiesterase 4B (Homo sapiens), sequence (Q07343 whole entry, looked up): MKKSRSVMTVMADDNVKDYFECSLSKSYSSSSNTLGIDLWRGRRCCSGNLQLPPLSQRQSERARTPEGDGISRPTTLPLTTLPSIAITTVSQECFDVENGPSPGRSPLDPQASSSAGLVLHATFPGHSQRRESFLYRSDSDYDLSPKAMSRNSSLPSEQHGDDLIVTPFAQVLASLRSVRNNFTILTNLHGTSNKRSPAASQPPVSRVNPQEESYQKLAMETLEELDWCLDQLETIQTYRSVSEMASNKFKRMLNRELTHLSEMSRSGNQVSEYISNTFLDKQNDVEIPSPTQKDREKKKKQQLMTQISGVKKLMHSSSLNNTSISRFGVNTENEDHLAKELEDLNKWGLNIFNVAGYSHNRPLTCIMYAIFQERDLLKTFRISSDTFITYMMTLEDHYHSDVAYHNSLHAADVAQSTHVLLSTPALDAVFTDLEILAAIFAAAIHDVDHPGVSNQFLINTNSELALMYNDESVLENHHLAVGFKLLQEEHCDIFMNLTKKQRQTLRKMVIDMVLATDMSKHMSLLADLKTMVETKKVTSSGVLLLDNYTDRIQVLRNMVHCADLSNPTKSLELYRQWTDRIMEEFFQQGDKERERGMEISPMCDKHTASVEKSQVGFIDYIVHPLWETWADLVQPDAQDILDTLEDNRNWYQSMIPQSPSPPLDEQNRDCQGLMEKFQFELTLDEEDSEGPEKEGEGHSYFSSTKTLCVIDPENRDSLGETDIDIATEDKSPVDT
Glucocorticoid receptor (Homo sapiens), sequence (P04150 whole entry, looked up, the tested form may be a part): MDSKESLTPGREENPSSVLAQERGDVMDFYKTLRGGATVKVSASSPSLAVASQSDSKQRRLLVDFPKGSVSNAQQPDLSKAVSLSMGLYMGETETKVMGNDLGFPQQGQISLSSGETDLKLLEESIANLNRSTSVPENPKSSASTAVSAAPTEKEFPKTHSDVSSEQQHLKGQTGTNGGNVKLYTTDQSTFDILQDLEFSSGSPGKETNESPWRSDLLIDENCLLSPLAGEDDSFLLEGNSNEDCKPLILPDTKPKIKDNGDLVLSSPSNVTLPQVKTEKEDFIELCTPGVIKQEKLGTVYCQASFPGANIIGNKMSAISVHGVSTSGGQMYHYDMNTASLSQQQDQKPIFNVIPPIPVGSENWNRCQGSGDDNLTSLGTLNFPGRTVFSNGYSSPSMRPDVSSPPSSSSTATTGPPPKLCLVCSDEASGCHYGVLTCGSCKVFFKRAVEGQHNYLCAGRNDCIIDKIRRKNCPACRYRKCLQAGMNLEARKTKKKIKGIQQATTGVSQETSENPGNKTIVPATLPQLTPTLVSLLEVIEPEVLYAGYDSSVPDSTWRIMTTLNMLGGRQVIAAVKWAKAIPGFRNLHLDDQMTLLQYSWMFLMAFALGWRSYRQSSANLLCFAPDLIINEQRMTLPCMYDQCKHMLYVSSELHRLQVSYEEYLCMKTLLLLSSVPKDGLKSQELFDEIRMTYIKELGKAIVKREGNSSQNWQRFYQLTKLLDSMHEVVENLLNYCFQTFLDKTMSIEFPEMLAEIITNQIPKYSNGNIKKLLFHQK
Lysosomal acid glucosylceramidase (Homo sapiens), sequence (P04062 whole entry, looked up): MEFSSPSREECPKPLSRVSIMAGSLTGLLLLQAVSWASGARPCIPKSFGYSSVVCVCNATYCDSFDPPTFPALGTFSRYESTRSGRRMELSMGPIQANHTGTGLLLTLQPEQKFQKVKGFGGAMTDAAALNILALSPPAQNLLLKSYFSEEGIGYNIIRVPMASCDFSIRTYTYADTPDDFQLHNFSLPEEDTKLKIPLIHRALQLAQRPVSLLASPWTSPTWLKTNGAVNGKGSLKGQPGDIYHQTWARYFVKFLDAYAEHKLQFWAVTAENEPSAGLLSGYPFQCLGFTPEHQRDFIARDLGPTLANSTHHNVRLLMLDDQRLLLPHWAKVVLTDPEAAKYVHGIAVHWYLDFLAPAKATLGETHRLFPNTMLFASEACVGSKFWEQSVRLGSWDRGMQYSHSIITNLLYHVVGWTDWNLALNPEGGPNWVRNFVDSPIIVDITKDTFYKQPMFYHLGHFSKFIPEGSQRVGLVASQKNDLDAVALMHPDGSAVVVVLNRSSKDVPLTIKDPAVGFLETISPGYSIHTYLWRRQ
Cytochrome P450 2C19 (Homo sapiens), sequence (P33261 whole entry, looked up): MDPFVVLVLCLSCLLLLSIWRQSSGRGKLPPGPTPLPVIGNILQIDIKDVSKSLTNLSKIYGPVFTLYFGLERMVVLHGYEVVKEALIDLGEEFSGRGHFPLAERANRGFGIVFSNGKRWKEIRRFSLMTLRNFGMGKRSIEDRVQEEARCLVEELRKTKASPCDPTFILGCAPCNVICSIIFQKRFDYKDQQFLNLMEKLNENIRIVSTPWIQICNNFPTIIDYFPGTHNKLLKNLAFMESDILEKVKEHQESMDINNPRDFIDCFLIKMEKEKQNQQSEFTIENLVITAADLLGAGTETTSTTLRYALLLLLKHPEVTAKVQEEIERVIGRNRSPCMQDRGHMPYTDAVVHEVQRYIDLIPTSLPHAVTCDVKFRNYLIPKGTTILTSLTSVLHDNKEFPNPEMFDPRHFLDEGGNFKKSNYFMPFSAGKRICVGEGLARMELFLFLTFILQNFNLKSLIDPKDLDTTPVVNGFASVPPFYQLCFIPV

## Cc1cc(=O)oc2cc(O)c(CN(C)CC(=O)O)cc12
[1]
  Potency: > 11.4 µM
[2]
  activity change, negative = inhibition: 8.78%
[3]
  activity change, negative = inhibition: 10.9%
[4]
  activity, negative = inhibition: -5.54%
[5]
  Potency: > 46 µM
[6]
  Potency: > 9.22 µM
[7]
  Potency: inactive
[8]
  Potency: inactive
[9]
  Potency: inactive
[10]
  activation: 2.1%

## c1cncc(CNCc2cccnc2)c1
[1]
  Potency: > 11.4 µM
[2]
  activity change, negative = inhibition: -1.94%
[3]
  activity change, negative = inhibition: 2.26%
[4]
  activity, negative = inhibition: 12.4%
[5]
  Potency: > 46 µM
[6]
  Potency: > 9.22 µM
[7]
  Potency: inactive
[8]
  Potency: inactive
[11]
  Potency: inactive

## CN1CCN(CN2C(=O)C3C4C=CC(C3C2=O)C2C3C(=O)N(CN5CCN(C)CC5)C(=O)C3C42)CC1 (centres undefined)
[1]
  Potency: > 11.4 µM
[2]
  activity change, negative = inhibition: 4.11%
[3]
  activity change, negative = inhibition: 4.36%
[4]
  activity, negative = inhibition: 11%
[5]
  Potency: > 46 µM
[6]
  Potency: > 9.22 µM
[7]
  Potency: inactive
[8]
  Potency: inactive
[11]
  Potency: inactive

## O=[N+]([O-])c1cccc(/C=N\NC2=CS(=O)(=O)C=C2)c1
[1]
  Potency: > 11.4 µM
[2]
  activity change, negative = inhibition: 4.95%
[3]
  activity change, negative = inhibition: 14.6%
[4]
  activity, negative = inhibition: 5.97%
[5]
  Potency: > 46 µM
[6]
  Potency: > 9.22 µM
[7]
  Potency: inactive
[8]
  Potency: inactive
[10]
  activation: 1.06%

## CC(=O)[C@H](C(=N)C#N)C(=O)Nc1ccccc1
[1]
  Potency: > 11.4 µM
[2]
  activity change, negative = inhibition: -0.768%
[3]
  activity change, negative = inhibition: -3.12%
[4]
  activity, negative = inhibition: 13.1%
[5]
  Potency: > 46 µM
[6]
  Potency: > 9.22 µM
[7]
  Potency: inactive
[8]
  Potency: inactive
[9]
  Potency: inactive

## c1ccc(CCN2CCN=C2Cc2ccccc2)cc1
[1]
  Potency: > 11.4 µM
[2]
  activity change, negative = inhibition: 6.53%
[3]
  activity change, negative = inhibition: -21.9%
[4]
  activity, negative = inhibition: 14.6%
[5]
  Potency: > 46 µM
[6]
  Potency: > 9.22 µM
[7]
  Potency: inactive
[8]
  Potency: inactive
[11]
  Potency: 0.126 µM (active)

## Clc1ccc(CSC2=NCCN2)cc1Cl
[1]
  Potency: > 11.4 µM
[2]
  activity change, negative = inhibition: -9.06%
[3]
  activity change, negative = inhibition: -19.4%
[4]
  activity, negative = inhibition: -8%
[5]
  Potency: > 46 µM
[6]
  Potency: > 9.22 µM
[7]
  Potency: inactive
[8]
  Potency: inactive
[11]
  Potency: 3.16 µM (active)
